This is part of a sample that, as a whole, favours compounds with a hit. Of some 83,000 tested, about 20% had one in any assay.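 Interpretation: 100, growth as untreated; towards 0, rising growth inhibition; 0, no net growth; 0 to -100, cell death. Compounds scoring below 10 were considered active.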 The source made the active and inactive calls.
Key:
Assay in all cases: NCI-60 one-dose screen, 48 h (100 = growth as untreated, 0 = no growth, -100 = all killed)
Conditions in all cases: 10 µM unless noted
[1] = test system: NCI-H23 lung
[2] = test system: NCI-H226 lung
[3] = test system: NCI-H322M lung
[4] = test system: HOP-62 NSCLC
[5] = test system: NCI-H460 lung
[6] = test system: HOP-92 NSCLC
[7] = test system: NCI-H522 lung
[8] = test system: A549/ATCC NSCLC
[9] = test system: 786-0 renal
[10] = test system: COLO 205 colon
[11] = test system: DU-145 prostate
[12] = test system: K-562 leukemia
[13] = test system: MALME-3M melanoma
[14] = test system: MDA-MB-231 breast
[15] = test system: RXF 393 renal
[16] = test system: SF-268 CNS
[17] = test system: SF-295 CNS
[18] = test system: SF-539 CNS
[19] = test system: UACC-257 melanoma
[20] = test system: M14 melanoma

Measured: growth

CCCNNC(=O)/C=C/c1ccc(CNCCc2c(C)[nH]c3ccccc23)cc1
active: [4] 3.81% [2.5 µM] | [6] -5.2% [2.5 µM] | [10] -55.7% [2.5 µM] | [15] -17.9% [2.5 µM] | [19] -9.62% [2.5 µM]
inactive: [1] 38.6% [2.5 µM] | [2] 33.6% [2.5 µM] | [3] 15.9% [2.5 µM] | [5] 23.8% [2.5 µM] | [7] 19.7% [2.5 µM] | [8] 14% [2.5 µM] | [9] 22.8% [2.5 µM] | [11] 24.4% [2.5 µM] | [12] 10.7% [2.5 µM] | [13] 20% [2.5 µM] | [14] 35% [2.5 µM] | [16] 32.1% [2.5 µM] | [17] 18% [2.5 µM] | [18] 31.1% [2.5 µM] | [20] 17.7% [2.5 µM]

O=c1cc(N/N=C/c2ccc(F)cc2)c2cc(Cl)ccc2[nH]1
active: [6] -48.3% | [12] 2.38%
inactive: [1] 85.3% | [2] 76.1% | [3] 95.2% | [4] 95% | [5] 102% | [7] 72.8% | [8] 89.3% | [9] 89.5% | [10] 96.2% | [11] 102% | [13] 98.4% | [14] 94.4% | [15] 113% | [16] 106% | [17] 100% | [18] 104% | [19] 85.8% | [20] 81.2%

N=C(N)c1ccc(-c2ccc(-c3ccc(F)cc3)s2)nc1
inactive: [1] 81.8% | [2] 72.1% | [3] 66% | [4] 80.5% | [6] 69.8% | [7] 64% | [8] 59.1% | [9] 88.7% | [11] 81.5% | [13] 89.5% | [14] 57.1% | [15] 80.1% | [16] 87.6% | [17] 79.5% | [18] 79.6% | [19] 93% | [20] 76.1%
active: [5] -13.2% | [10] -46.7% | [12] 0.099%

COc1cc2ncnc(Nc3ccc(F)c(Cl)c3)c2cc1OCC(=O)N1CCCCC1
inactive: [1] 91% | [2] 86.8% | [3] 29% | [4] 103% | [5] 95.5% | [6] 81.6% | [7] 33.1% | [8] 67.8% | [9] 78.2% | [10] 96% | [11] 53.8% | [12] 73.6% | [13] 99.1% | [14] 105% | [15] 84.8% | [16] 80% | [17] 92.1% | [18] 104% | [19] 101% | [20] 85.5%

N=c1c2c(-c3ccccc3)c(-c3ccccc3)oc2ncn1NC(=O)c1cccnc1
inactive: [1] 93.2% | [2] 108% | [3] 98.7% | [4] 102% | [5] 105% | [6] 91% | [7] 95.1% | [8] 103% | [9] 99% | [10] 115% | [11] 106% | [12] 87.8% | [13] 114% | [14] 102% | [15] 117% | [16] 106% | [17] 101% | [18] 97.2% | [19] 105% | [20] 105%

CN1CCN(c2ccc(Nc3ncc(C(N)=O)c(NCCCNC(=O)C4CCC4)n3)cc2)CC1
inactive: [1] 70.4% | [2] 62.1% | [3] 75.8% | [4] 34% | [5] 78.9% | [6] 113% | [7] 77.3% | [8] 78.2% | [9] 90.2% | [11] 67.6% | [12] 41.7% | [13] 76.6% | [14] 11.6% | [15] 20.4% | [16] 80.6% | [17] 81.3% | [18] 11.1% | [19] 119% | [20] 80%
active: [10] -5.21%

CC[C@H](C)[C@H](NC(=O)[C@@H](N)CCC(N)=O)C(=O)N[C@@H](Cc1ccc(O)cc1)C(=O)N[C@@H](CCCCN)C(=O)N[C@@H](CCCCN)C(=O)N[C@@H](Cc1ccc(O)cc1)C(=O)N[C@@H](CCCNC(=N)N)C(=O)N[C@H](C(=O)N[C@@H](Cc1c[nH]c2ccccc12)C(=O)N[C@@H](Cc1ccc(O)cc1)C(=O)N[C@@H](CCCNC(=N)N)C(=O)N[C@@H](CCCCN)C(=O)N[C@@H](C)C(=O)N[C@@H](Cc1c[nH]c2ccccc12)C(=O)N[C@@H](CCCCN)C(=O)N[C@H](C(=O)N[C@@H](CC(C)C)C(=O)NCC(=O)N[C@@H](CCCCN)C(=O)N[C@H](C(N)=O)C(C)C)C(C)C)[C@@H](C)O
active: [1] -15.1% | [5] -4.21% | [6] -21.2% | [9] -57.9% | [10] 0.119% | [11] 6.03% | [12] 5.04% | [13] -30.6% | [14] -29.7% | [16] -29.8% | [18] -40.7% | [20] -11.8%
inactive: [2] 53.4% | [3] 23% | [4] 13.3% | [7] 59.4% | [8] 38.7% | [15] 11.4% | [17] 34.6% | [19] 66.2%

O=C(CCl)n1nnnc1Cc1ccccc1
inactive: [1] 102% | [2] 104% | [3] 102% | [4] 90.2% | [5] 108% | [6] 102% | [7] 90.8% | [8] 92.2% | [9] 95% | [10] 111% | [11] 110% | [12] 83.4% | [13] 106% | [14] 92.9% | [15] 112% | [16] 106% | [17] 90.7% | [18] 92.2% | [19] 88.7% | [20] 98.6%

COc1ccc(Cn2cc(C(=O)Nc3cccnc3Nc3ccccc3)nn2)cc1
inactive: [1] 98.7% | [2] 95.6% | [3] 95.7% | [4] 103% | [5] 114% | [6] 105% | [7] 91.8% | [8] 99.3% | [9] 94.2% | [10] 113% | [11] 103% | [12] 108% | [13] 120% | [14] 86.4% | [15] 103% | [16] 96% | [17] 102% | [18] 95.6% | [19] 110% | [20] 106%

CCCCCCCCN(CCCCCCCC)CC(O)c1cc(Cl)ccc1OC (stereo not given)
inactive: [1] 56% | [2] 62% | [3] 94.7% | [4] 80.8% | [5] 62.6% | [6] 66% | [7] 68% | [8] 83.9% | [9] 72.7% | [10] 55.5% | [11] 81.8% | [12] 50.1% | [13] 99.5% | [14] 51.6% | [15] 51.9% | [16] 84.4% | [17] 76.9% | [18] 77.8% | [19] 90.4% | [20] 84.9%

NS(=O)(=O)c1ccc(C(=O)N=Nc2c(O)[nH]c3c(F)cccc23)cc1
inactive: [1] 94.9% | [2] 96.8% | [3] 98.2% | [4] 97.1% | [5] 111% | [6] 98.2% | [7] 91.2% | [8] 99.9% | [9] 103% | [10] 106% | [11] 113% | [12] 107% | [13] 95.9% | [14] 106% | [15] 97.3% | [16] 107% | [17] 103% | [18] 94.8% | [19] 103% | [20] 101%

C#CCOCC1CN(C)C(=O)O1 (stereo not given)
inactive: [1] 111% | [2] 103% | [3] 114% | [4] 131% | [5] 103% | [6] 97.8% | [7] 99.7% | [8] 93.7% | [9] 110% | [10] 123% | [11] 107% | [12] 101% | [13] 110% | [14] 110% | [15] 131% | [16] 113% | [17] 105% | [18] 102% | [19] 104% | [20] 107%

CN1CCN(C(=O)OCc2nc3c(N4CCOCC4)nc(Cl)nc3n2C)CC1
inactive: [3] 53.7% | [4] 47.3% | [8] 25.1% | [17] 73.4%
active: [1] -1.07% | [2] -60.8% | [5] 6.7% | [6] -32% | [7] -38.8% | [9] -95.5% | [10] -30.8% | [11] 1.69% | [12] -11% | [13] -65.3% | [14] -77.5% | [15] -94.9% | [16] 1.11% | [18] -99% | [19] -64.7% | [20] -77.4%

COc1ccc(Oc2nc(Nc3ccc(N4CCOCC4)cc3)ncc2NC(=O)c2cc(OC)cc(OC)c2)cc1
inactive: [1] 101% | [2] 71.2% | [3] 96.7% | [4] 97% | [5] 95.5% | [6] 70.7% | [7] 58.2% | [8] 82.4% | [9] 66.5% | [10] 64.5% | [11] 98.7% | [12] 58.3% | [13] 108% | [14] 85.2% | [15] 52.3% | [16] 90% | [17] 94% | [18] 87.2% | [19] 99% | [20] 91.4%

Clc1ccc2c(NCCN3CCN(c4ccnc(N5CCCC5)n4)CC3)ccnc2c1
active: [10] -46.5% | [12] 0.171% | [13] -43.3% | [14] 4.01% | [15] -59.2% | [18] -63.1% | [19] -62% | [20] -55.7%
inactive: [1] 56.8% | [2] 80.3% | [3] 44.3% | [4] 77.3% | [5] 16.7% | [6] 23.3% | [7] 45% | [8] 24.6% | [9] 29.4% | [11] 58.1% | [16] 33% | [17] 52.9%
